Measured values as given in PubChem BioAssay.
Values without a mark were called inactive. For some of these results: Measured potencies and affinities stand elsewhere. Activity calls are given as the source filed them. Unless noted, how the calls were made is not given here.

Tests used:
[1] = antimalarial activity against Dd2 strain (AID 2302;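 active means growth inhibition above 50% at the single 2 µM test dose, taken to imply half-maximal potency below 2 µM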;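 further: 0% = DMSO untreated growth and 100% = chloroquine plus artemisinin killed control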); conditions: P. falciparum Dd2 in RBCs, LDH growth readout, 72 h; at 2 µM; stronger effect = higher value
[2] = target: L-lactate dehydrogenase (Plasmodium falciparum (isolate CDC / Honduras)) (UniProt Q27743); experiment: PfLDH activity inhibition – cell lysate, 3D7 strain, counter-screen for P. falciparum growth inhibition project (AID 2304);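 further: 0% = vehicle and 100% = reference inhibitor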; conditions: P. falciparum 3D7 crude extract, LDH APAD/NBT absorbance; at 2 µM; stronger effect = higher value
Sequence of L-lactate dehydrogenase (Plasmodium falciparum (isolate CDC / Honduras)) (Q27743 whole entry, looked up): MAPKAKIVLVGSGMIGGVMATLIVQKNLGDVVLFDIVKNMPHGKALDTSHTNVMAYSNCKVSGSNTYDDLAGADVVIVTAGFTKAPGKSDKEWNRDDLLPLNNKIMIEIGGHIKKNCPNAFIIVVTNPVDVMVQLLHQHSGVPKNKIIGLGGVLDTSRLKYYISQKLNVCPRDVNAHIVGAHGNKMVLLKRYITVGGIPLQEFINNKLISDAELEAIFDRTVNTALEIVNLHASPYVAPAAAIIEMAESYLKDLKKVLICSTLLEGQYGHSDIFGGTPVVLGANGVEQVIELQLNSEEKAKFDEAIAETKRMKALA

[3] = inhibition of 3D7 malaria parasite growth – strain 3D7 (AID 2306);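 further: 0% = DMSO wells and 100% = chloroquine plus artemisinin control wells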; conditions: P. falciparum 3D7 erythrocytic growth, LDH absorbance, 72 h; at 2 µM; stronger effect = higher value
[4] = target: Calcium-dependent protein kinase 1 (Plasmodium falciparum (isolate 3D7)) (UniProt P62344); experiment: PfCDPK1 kinase inhibitors, biochemical, TCAMS library (AID 1159585; cut-off not given, nearly all actives have IC50 up to about 0.98 µM;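 further: inhibitors leave more ATP so luminescence rises with inhibition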); conditions: recombinant PfCDPK1, Kinase-Glo ATP depletion luminescence
Sequence of Calcium-dependent protein kinase 1 (Plasmodium falciparum (isolate 3D7)) (P62344 whole entry, looked up): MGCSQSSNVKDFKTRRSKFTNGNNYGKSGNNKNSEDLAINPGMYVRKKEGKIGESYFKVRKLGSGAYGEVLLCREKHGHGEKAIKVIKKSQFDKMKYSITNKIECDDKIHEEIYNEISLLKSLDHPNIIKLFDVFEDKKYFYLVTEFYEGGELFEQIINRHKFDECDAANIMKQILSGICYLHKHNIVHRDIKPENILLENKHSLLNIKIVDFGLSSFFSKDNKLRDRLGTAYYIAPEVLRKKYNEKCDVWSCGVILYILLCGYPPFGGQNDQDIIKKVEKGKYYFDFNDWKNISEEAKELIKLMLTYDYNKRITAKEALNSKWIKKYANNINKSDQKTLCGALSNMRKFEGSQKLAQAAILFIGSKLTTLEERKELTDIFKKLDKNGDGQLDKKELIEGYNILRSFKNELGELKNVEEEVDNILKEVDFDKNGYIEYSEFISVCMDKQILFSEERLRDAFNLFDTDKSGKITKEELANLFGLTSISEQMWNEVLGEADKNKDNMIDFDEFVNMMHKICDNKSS

[5] = target: Plasmodium falciparum protein kinase 6 (PK6, PF3D7_1337100) (UniProt Q8IDW1); experiment: PfPK6 kinase inhibitors, biochemical, TCAMS library (AID 1159586); conditions: recombinant PfPK6, Kinase-Glo ATP depletion luminescence
Sequence of Plasmodium falciparum protein kinase 6 (PK6, PF3D7_1337100) (Q8IDW1 1-305): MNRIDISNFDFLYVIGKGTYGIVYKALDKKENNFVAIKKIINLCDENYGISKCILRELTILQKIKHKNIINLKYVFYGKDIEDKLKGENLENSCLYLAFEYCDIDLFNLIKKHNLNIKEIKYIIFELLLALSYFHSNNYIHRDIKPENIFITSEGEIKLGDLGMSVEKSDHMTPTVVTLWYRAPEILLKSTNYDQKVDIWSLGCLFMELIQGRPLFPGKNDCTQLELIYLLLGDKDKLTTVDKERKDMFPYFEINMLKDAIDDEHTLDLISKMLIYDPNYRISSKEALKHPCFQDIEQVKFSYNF

[6] = target: Protein kinase 7 (PK7), Plasmodium falciparum 3D7 (PF3D7_0213400) (UniProt Q7YTF7); experiment: inhibition of Plasmodium PK7 catalytic activity – biochemical, TCAMS antimalarial set, Kinase-Glo luminescence (AID 1159587); conditions: recombinant PfPK7, Kinase-Glo ATP depletion luminescence
Sequence of Protein kinase 7 (PK7), Plasmodium falciparum 3D7 (PF3D7_0213400) (Q7YTF7 1-343): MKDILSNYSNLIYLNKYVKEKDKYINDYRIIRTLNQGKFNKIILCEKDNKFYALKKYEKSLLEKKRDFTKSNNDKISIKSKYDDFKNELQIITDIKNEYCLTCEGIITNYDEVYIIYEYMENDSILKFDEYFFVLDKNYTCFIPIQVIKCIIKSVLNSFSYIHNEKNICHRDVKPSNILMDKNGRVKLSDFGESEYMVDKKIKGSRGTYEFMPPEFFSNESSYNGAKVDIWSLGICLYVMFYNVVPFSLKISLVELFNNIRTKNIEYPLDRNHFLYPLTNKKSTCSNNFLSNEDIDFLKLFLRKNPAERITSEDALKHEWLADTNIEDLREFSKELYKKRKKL

[7] = target: Calcium-dependent protein kinase 4 (Plasmodium falciparum (isolate 3D7)) (UniProt Q8IBS5); experiment: PfCDPK4 kinase inhibitors, biochemical, TCAMS library (AID 1159588; cut-off not given, nearly all actives have IC50 up to about 0.91 µM); conditions: recombinant PfCDPK4, Kinase-Glo ATP depletion luminescence
Sequence of Calcium-dependent protein kinase 4 (Plasmodium falciparum (isolate 3D7)) (Q8IBS5 whole entry, looked up): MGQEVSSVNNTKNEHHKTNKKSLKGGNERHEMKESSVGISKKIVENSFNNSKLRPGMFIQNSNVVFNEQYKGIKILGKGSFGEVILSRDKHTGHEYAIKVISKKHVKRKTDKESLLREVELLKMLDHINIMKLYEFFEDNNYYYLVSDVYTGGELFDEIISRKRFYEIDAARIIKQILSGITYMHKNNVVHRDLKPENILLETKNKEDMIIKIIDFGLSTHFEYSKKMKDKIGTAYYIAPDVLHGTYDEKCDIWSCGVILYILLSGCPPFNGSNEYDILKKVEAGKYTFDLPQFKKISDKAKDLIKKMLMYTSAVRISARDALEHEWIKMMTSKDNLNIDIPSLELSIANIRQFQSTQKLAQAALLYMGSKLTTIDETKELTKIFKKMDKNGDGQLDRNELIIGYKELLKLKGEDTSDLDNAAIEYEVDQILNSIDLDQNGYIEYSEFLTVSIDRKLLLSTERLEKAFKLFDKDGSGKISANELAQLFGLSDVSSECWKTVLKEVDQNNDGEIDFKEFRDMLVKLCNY

[8] = HepG2 cytotoxicity, primary screen, cytotoxicity control for P. falciparum antimalarial project, cell-based, ATP luminescence (AID 2303;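 active means inhibition above 50%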;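 further: 0% = DMSO wells and 100% = digitonin-killed cells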); conditions: HepG2 viability, 24-48 h, at 10 µM, stronger effect = higher value

Row | SMILES | growth inhibition [1] | inhibition [2] [%] | growth inhibition [3] | outcome [4] | outcome [5] | outcome [6] | outcome [7] | inhibition [8] [%]
1 | CCC(C)c1cnc2nc(N)nc(N)c2c1C (centres undefined) | 1% | -3 | 97% (active) | inactive | inactive | inactive | inactive | 
2 | Cc1[nH]c(C)c(-c2ccc(Oc3ccc(C(F)(F)F)cc3)cc2)c(=O)c1Br | 97% (active) | -8 | 97% (active) | inactive | inactive | inactive | inactive | 
3 | Cn1c(=N)cc(-c2cccc(I)c2)c2c(=O)[nH]c(N)nc21 | 75% (active) | 6 | 89% (active) | inactive | inactive | inactive | inactive | 
4 | Cc1nc2nc(N)nc(N)c2c(C)c1Cc1ccc([N+](=O)[O-])cc1 | 11% | -1 | 98% (active) | inactive | inactive | inactive | inactive | 
5 | Cc1cccc(Cn2ccc3c4c(N)nc(N)nc4ccc32)c1 | 98% (active) | 1 | 95% (active) | inactive | inactive | inactive | inactive | 
6 | CCc1ccc(Cc2cnc3nc(N)nc(N)c3c2C)cc1CC | -1% | 6 | 97% (active) | inactive | inactive | inactive | inactive | 
7 | NC(=NCC1CC1c1ccccc1)c1cccc(C(N)=NCC2CC2c2ccccc2)n1 (centres undefined) | -2% | 0 | 95% (active) | inactive | inactive | inactive | inactive | 
8 | CCCCCCCc1c(C)[nH]c2ccc(F)cc2c1=O | 96% (active) | -5 | 98% (active) | inactive | inactive | inactive | inactive | 
9 | CC(C)(C)c1ccc(-c2nnc(N)nc2N)cc1 | -4% | -4 | 92% (active) | inactive | inactive | inactive | inactive | 
10 | CCN(CC)CCNc1cc(C)nc(/N=C(\N)Nc2ccc(Cl)cc2)n1 | 0% | 3 | 101% (active) | inactive | inactive | inactive | inactive | 
11 | Oc1cc2ccccc2cc1CNC1CCCCC1 | 89% (active) | -9 | 98% (active) | inactive | inactive | inactive | inactive | 
12 | NC(N)=NC(=O)Nc1ccc(Cl)c([N+](=O)[O-])c1 | 9% | -8 | 97% (active) | inactive | inactive | inactive | inactive | 
13 | CCCCc1cc(Cc2cnc(N)nc2N)cc(OC)c1OC | -1% | 3 | 86% (active) | inactive | inactive | inactive | inactive | 
14 | COc1ccc(Cc2c(Cl)nc3nc(N)nc(N)c3c2C)c(OC)c1OC | -3% | -2 | 98% (active) | inactive | inactive | inactive | inactive | 
15 | CC(=NNC(=S)NCc1ccco1)c1ccccn1 | 100% (active) | -6 | 99% (active) | inactive | inactive | inactive | inactive | 
16 | Cc1[nH]c(C)c(-c2ccc(S(=O)(=O)c3ccc(Cl)cc3)cc2)c(=O)c1Br | 97% (active) | 5 | 97% (active) | inactive | inactive | inactive | inactive | 
17 | Cc1[nH]c(C)c(-c2ccc(Oc3ccc(Cl)cc3)cc2)c(=O)c1I | 49% | 5 | 88% (active) | inactive | inactive | inactive | inactive | 
18 | c1ccc2c(NCCOCCNc3c4ccccc4nc4ccccc34)c3ccccc3nc2c1 | -1% | 5 | 94% (active) | inactive | inactive | inactive | inactive | 
19 | CCOC(=O)c1nc2ccc(SC3CCCCC3)cn2c1Br | 3% | 3 | 86% (active) | inactive | inactive | inactive | inactive | 

Row | SMILES | growth inhibition [1] | inhibition [2] [%] | growth inhibition [3] | outcome [4] | outcome [5] | outcome [6] | outcome [7] | inhibition [8] [%]
20 | Cc1nc2nc(N)nc(N)c2c(C)c1Cc1ccc(N)cc1 | -2% | -4 | 97% (active) | inactive | inactive | inactive | inactive | 
21 | Cc1[nH]c(C)c(-c2ccc(Oc3cccc(OC(F)(F)F)c3)cc2)c(=O)c1Br | 96% (active) | -7 | 100% (active) | inactive | inactive | inactive | inactive | 
22 | NC(N)=NC(=O)Nc1cc(F)c(Cl)c(Cl)c1 | 101% (active) | 2 | 101% (active) | inactive | inactive | inactive | inactive | 
23 | Cc1[nH]c(C)c(-c2ccc(Oc3cccc(C(F)(F)F)c3)cc2)c(=O)c1Br | 97% (active) | 4 | 99% (active) | inactive | inactive | inactive | inactive | 
24 | Nc1nc(N)c2c3c(ccc2n1)NCCC3 | -10% | -3 | 97% (active) | inactive | inactive | inactive | inactive | 
25 | CCOc1ccc(CNCCCCCCNCc2ccc(OCC)c3ccccc23)c2ccccc12 | 75% (active) | -4 | 101% (active) | inactive | inactive | inactive | inactive | 
26 | COc1ccc2c(=O)c(Br)c(C)[nH]c2c1 | 74% (active) | -8 | 89% (active) | inactive | inactive | inactive | inactive | 
27 | CC(=O)Oc1c(Cl)c(C)nc(C)c1-c1ccc(Oc2ccc(OC(F)(F)F)cc2)cc1 | 98% (active) | 5 | 97% (active) | inactive | inactive | inactive | inactive | 
28 | CCc1ccc(Cc2cnc3nc(N)nc(N)c3c2C)cc1 | -1% | 0 | 97% (active) | inactive | inactive | inactive | inactive | 
29 | COc1cc(Cc2cnc(N)nc2N)ccc1OCc1csc(-c2ccc(Cl)cc2)n1 |  | 2 | 93% (active) | inactive | inactive | inactive | inactive | 39
30 | N#Cc1cc(N(CCCOc2cccc(OC(F)(F)F)c2)Cc2ccccc2C(F)(F)F)ccc1C(F)(F)F |  | 0 | 94% (active) | inactive | inactive | inactive | inactive | 2
31 | COc1cc(CCNC(=O)Cc2ccc3ccccc3c2)ccc1OCc1ccccc1 | 61% (active) | 2 | 93% (active) | inactive | inactive | inactive | inactive | 
32 | O=C(CN1C(=O)CC1S(=O)(=O)Cc1ccco1)NCCCCCCc1ccc(F)cc1 (centres undefined) |  | -4 | 95% (active) | inactive | inactive | inactive | inactive | -2
33 | CN1CCC(N2CCN(C(=O)c3cccc(-c4cccc(-c5nc6ccccc6[nH]5)c4)c3)CC2)CC1 |  | 3 | 100% (active) | inactive | inactive | inactive | inactive | 10
34 | COc1ccc(Cl)cc1N1CCN(CCCNC(=O)c2ccc(-c3nc4c(C)cccc4[nH]3)s2)CC1 |  | 5 | 98% (active) | inactive | inactive | inactive | inactive | -2
35 | COc1ccc(Cc2c(Cl)nc3nc(N)nc(N)c3c2C)cc1 | 3% | 6 | 94% (active) | inactive | inactive | inactive | inactive | 
36 | COc1cc2ncnc(Nc3ccc(OC(F)(F)c4ccccc4)cc3)c2cc1OC |  | 2 | 91% (active) | inactive | inactive | inactive | inactive | 14
37 | Cc1[nH]c(C)c(-c2ccc(Oc3ccccc3)cc2)c(=O)c1Br | 97% (active) | 1 | 96% (active) | inactive | inactive | inactive | inactive | 
